# Reference: PubChem BioAssay (NCATS)
# Inconclusive results are not listed. Active and inactive are the calls of the source. The call rests on the fitted dose curve; in most records, active means well fitted inhibition curve with a large enough effect; inconclusive means small, poorly fitted or top-dose-only effect; inactive means flat fitted curve, though single readings scatter.
# Test system: Zika virus NS2B-NS3 protease
# Assay: Primary screen GU AMC qHTS for Zika virus inhibitors (AID 1347154);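 further: 0% = no-inhibitor control and -100% = no-enzyme control; nearly all actives have a fitted effect of over 70% in size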
# Conditions: Zika NS2B-NS3 unlinked protease, AMC fluorogenic substrate; series mostly up to 54.1 µM; activity change, negative = inhibition: at the top concentration
# In short: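 Unlinked Zika NS2B hydrophilic domain/NS3 protease domain noncovalent complex (25 nM final) in 10 mM Tris-HCl pH 8.0, 0.01% Tween 20, with AMC peptide substrate. Fluorescence (ex 340, em 450 nm) change over 15 min, room temperature; percent inhibition fitted to 4-parameter Hill equation.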
Structure (SMILES),"activity change, negative = inhibition",Potency
OC1C(O)C(O)C(O)C(O)C1O (centres undefined),3.36% (inactive),
CC(CNC1CCCCC1)OC(=O)c1ccccc1 (centres undefined),2.47% (inactive),
CC1(C)OC[C@@H]2O[C@@]3(C(=O)O)OC(C)(C)O[C@H]3[C@@H]2O1,-6.76% (inactive),
CC(=O)Nc1ccc(OC(=O)c2ccccc2OC(C)=O)cc1,5.47% (inactive),
c1ccc(-c2nc[nH]c2-c2ccccc2)cc1,0.101% (inactive),
NC(=O)C1(N2CCCCC2)CCN(CCCC(=O)c2ccc(F)cc2)CC1,1.25% (inactive),
Cc1cccc(C)c1NC(=O)CN1CCCCCC1,-2.39% (inactive),
O=C1C(=O)c2ccccc2C(O)=C1C1CCC(c2ccc(Cl)cc2)CC1 (centres undefined),,inactive
CCOC(=O)Nc1ccc2c(c1)N(C(=O)CCN1CCOCC1)c1ccccc1S2,0.0408% (inactive),
CCCCC(CC)CN1CN(CC(CC)CCCC)CC(C)(N)C1 (centres undefined),5.67% (inactive),
O=C1C(CCS(=O)c2ccccc2)C(=O)N(c2ccccc2)N1c1ccccc1 (centres undefined),-6.59% (inactive),
c1ccc(CC2=NCCN2)cc1,-3.38% (inactive),
Nc1ccc(S(=O)(=O)NCc2ccccc2)cc1,0.815% (inactive),
CC(=O)O[C@H]1C[C@@H]2CC[C@@H]3[C@H](CC[C@@]4(C)[C@H]3C[C@H]([N+]3(C)CCCCC3)[C@@H]4OC(C)=O)[C@@]2(C)C[C@@H]1N1CCCCC1,5.43% (inactive),
O=C(O)CCC(=O)Nc1ccc(S(=O)(=O)Nc2nccs2)cc1,2.34% (inactive),
NS(=O)(=O)Cc1noc2ccccc12,,inactive
C/C=C/c1ccc(O)c(OC)c1,-7.13% (inactive),
O=C(Nc1ccccc1)OCC(CN1CCCCC1)OC(=O)Nc1ccccc1 (centres undefined),-12.7% (inactive),
CC(O)Cn1cnc2c1c(=O)n(C)c(=O)n2C (centres undefined),5.64% (inactive),
CCOc1ccc(NC(C)=O)cc1,2.5% (inactive),

Structure (SMILES),"activity change, negative = inhibition",Potency
O=C(O)P(=O)(O)O,0.001% (inactive),
COc1ccc(CCN(C)CCCN2CCc3cc(OC)c(OC)cc3CC2=O)cc1OC,,inactive
CC(=O)NO,0.548% (inactive),
CCN(CC)CCOc1ccccc1C(=O)CCc1ccccc1,4.34% (inactive),
CC(=O)O[C@]1(C(C)=O)CC[C@H]2[C@@H]3C=C(C)C4=CC(=O)CC[C@]4(C)[C@H]3CC[C@@]21C,-4.33% (inactive),
CCCCCCCCOc1ccc(C(=O)c2ccccc2)c(O)c1,-1.64% (inactive),
CCOCCn1c(N2CCCN(C)CC2)nc2ccccc21,5.41% (inactive),
CC(C)(C)CC(C)(C)c1ccc(O)c(-n2nc3ccccc3n2)c1,-12.4% (inactive),
Cc1c[nH]c2ccccc12,-3.13% (inactive),
CCc1ccc(C(=O)C(C)CN2CCCCC2)cc1 (centres undefined),9.42% (inactive),
Cc1ccc(S(=O)(=O)NC(=O)NC2CCCC2)cc1,0.998% (inactive),
CC(C(=O)O)c1cccc(Oc2ccccc2)c1 (centres undefined),13.3% (inactive),
O=C(O)Cc1csc(-c2ccc(Cl)cc2)n1,-1.4% (inactive),
C[C@H]1[C@H]2CC[C@H]3[C@@H]4CC=C5C[C@@H](N(C)C)CC[C@]5(C)[C@H]4CC[C@]23CN1C,3.6% (inactive),
OCc1ccccn1,1.33% (inactive),
CNCCCCOc1ccccc1Cc1ccccc1,,inactive
CCN(CC)CCNc1ccc(CO)c2sc3ccccc3c(=O)c12,-17.2% (inactive),
CCC1Nc2cc(Cl)c(S(N)(=O)=O)cc2S(=O)(=O)N1 (centres undefined),-3.12% (inactive),
CC(=O)OC[C@H]1O[C@@H](n2ncc(=O)[nH]c2=O)[C@H](OC(C)=O)[C@@H]1OC(C)=O,5.5% (inactive),
